Consider 13 molecules from PubChem BioAssay (NCI).

Among the test systems are NCI-H23 lung; NCI-H322M lung; HOP-62 NSCLC; NCI-H460 lung; HOP-92 NSCLC; NCI-H522 lung; A549/ATCC NSCLC; 786-0 renal; COLO 205 colon; NCI-H226 lung.
What all share (assay): NCI-60 one-dose screen, 48 h (100 = growth as untreated, 0 = no growth, -100 = all killed)
What all share (conditions): 10 µM unless noted

“And” between values parts separate entries of the source, which are not always exact repeats. Equal entries are not always repeated. The panel holds about 83,000 compounds, 20% with a hit somewhere; the sample as a whole holds those more often.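 96-well plates, one dose, 48 hours. Percent growth reported; active if below 10.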 The source made the active and inactive calls.

On to `O=Nc1ccc(NO)c2ccccc12`, for which the growth was 90.6% (inactive) and 68.3% (inactive) with NCI-H23 lung; 97.8% (inactive) and 96.2% (inactive) in the test on NCI-H322M lung; 103% (inactive) and 90.5% (inactive) with HOP-62 NSCLC; 94.6% (inactive) and 105% (inactive) in the test with NCI-H460 lung; 95.1% (inactive) and 92.9% (inactive) in the test on HOP-92 NSCLC; 93.3% (inactive) and 69.5% (inactive) in the test with NCI-H522 lung. Besides, the growth with A549/ATCC NSCLC is 106% (inactive) and 27.5% (inactive); in the test with 786-0 renal it was 104% (inactive) and 96.9% (inactive); in the test on COLO 205 colon, 101% (inactive) and 85.1% (inactive).

Take `CON1CCC[C@]2(C)[C@H]3CC[C@@H]4[C@H]5[C@@H](O)C(C)(C)CC[C@]5(CO)CC[C@@]4(C)[C@]3(C)CC[C@H]2C1(C)C`: the growth in the test with NCI-H23 lung is 102% (inactive); with NCI-H226 lung, 92.8% (inactive); with HOP-62 NSCLC, 95.6% (inactive); in the test on NCI-H460 lung, 102% (inactive); in the test with HOP-92 NSCLC it was 116% (inactive); with NCI-H522 lung, 84% (inactive). The growth in the test with A549/ATCC NSCLC is 94.2% (inactive); in the test on 786-0 renal it was 100% (inactive).

As for `COc1cc(/C=N/NC(=O)CCN2c3ccccc3Sc3ccccc32)cc(OC)c1OC`, the growth in the test with NCI-H23 lung was 71.8% (inactive); in the test with NCI-H226 lung it was 79.3% (inactive); in the test on HOP-62 NSCLC it was 101% (inactive); with NCI-H460 lung it was 95.8% (inactive); in the test with HOP-92 NSCLC it was 61.5% (inactive); in the test on NCI-H522 lung, 70.3% (inactive). Moreover, the growth in the test with A549/ATCC NSCLC was 79% (inactive); in the test on 786-0 renal it was 96.8% (inactive); in the test with COLO 205 colon, 105% (inactive).

Regarding `Cc1ccc(-c2nc(SCC(=O)c3ccc(C#N)cc3)[nH]c(=O)c2C#N)cc1`, the growth is 105% (inactive) in the test on NCI-H23 lung; 110% (inactive) with NCI-H226 lung; 103% (inactive) in the test on HOP-62 NSCLC; 115% (inactive) in the test with NCI-H460 lung; 108% (inactive) with HOP-92 NSCLC; 82.1% (inactive) in the test on NCI-H522 lung. Besides, the growth in the test with A549/ATCC NSCLC was 98.4% (inactive); with 786-0 renal, 96.1% (inactive); in the test on COLO 205 colon, 88.9% (inactive).

Regarding `CN1CCN(Cc2ccc(NC(=O)c3cccc(C#Cc4c(N)ncc5ccc(F)cc45)c3)cc2C(F)(F)F)CC1`, the growth in the test on NCI-H23 lung is -78.2% (active); with NCI-H226 lung it was 4.59% (active); in the test on HOP-62 NSCLC, -36.4% (active); in the test on NCI-H460 lung, -92.3% (active); with HOP-92 NSCLC, -49.4% (active); in the test on NCI-H522 lung, -61.1% (active). Further, the growth with A549/ATCC NSCLC is -69.6% (active); in the test on 786-0 renal, -83.2% (active); with COLO 205 colon, -59.6% (active).

On to `O=S(=O)(Nc1ccc(F)cc1)c1ccc(-c2cnc(C3CC3)o2)cc1`, for which the growth with NCI-H23 lung is 42% (inactive); in the test with NCI-H226 lung, 63.9% (inactive); with HOP-62 NSCLC, 34.7% (inactive); in the test on NCI-H460 lung, 15.8% (inactive); in the test on HOP-92 NSCLC, 50.5% (inactive); in the test with NCI-H522 lung, 0.0519% (active). The results for the growth in the test on A549/ATCC NSCLC, in the test on 786-0 renal and in the test with COLO 205 colon were 37.8% (inactive), 38.5% (inactive) and 20.2% (inactive), respectively.

`COc1c(F)cc(-n2c(C(=O)N3CC(F)C3)cc3cccnc32)cc1F`: the growth in the test with NCI-H23 lung is 94.1% (inactive); with NCI-H226 lung, 96.2% (inactive); in the test on HOP-62 NSCLC it was 97.8% (inactive); in the test with NCI-H460 lung, 106% (inactive); in the test on HOP-92 NSCLC it was 82.7% (inactive); in the test with NCI-H522 lung it was 91.2% (inactive). For the same molecule, the growth is 113% (inactive) in the test with A549/ATCC NSCLC, 103% (inactive) in the test with 786-0 renal and 118% (inactive) in the test with COLO 205 colon.

With `COc1cc(/C=C2/C=C(c3ccc(C(C)(C)C)cc3)N(CCc3ccc(S(N)(=O)=O)cc3)C2=O)cc(OC)c1OC`, the growth was 62.3% (inactive) in the test with NCI-H23 lung; 62.7% (inactive) with NCI-H226 lung; 77% (inactive) in the test with HOP-62 NSCLC; 35.6% (inactive) with NCI-H460 lung; 23% (inactive) in the test with HOP-92 NSCLC; 49.8% (inactive) in the test with NCI-H522 lung. Further, the growth in the test with A549/ATCC NSCLC was 38.2% (inactive); with 786-0 renal, 29.7% (inactive); in the test with COLO 205 colon, 34.3% (inactive).

For `C=C(CNCCc1ccc(O)cc1)[C@@H]1CC[C@]2(CO)CC[C@]3(C)[C@H](CC[C@@H]4[C@@]5(C)CCC(NCCc6ccc(O)cc6)C(C)(C)[C@@H]5CC[C@]43C)[C@@H]12` (stereo partly specified), the growth with NCI-H23 lung is -78.2% (active); with NCI-H226 lung, -61% (active); in the test on HOP-62 NSCLC, -90.7% (active); with NCI-H460 lung it was -79.4% (active); in the test on HOP-92 NSCLC, -88.4% (active); in the test on NCI-H522 lung, -73.1% (active). The growth with A549/ATCC NSCLC is -82.4% (active); in the test on 786-0 renal, -89.9% (active); in the test on COLO 205 colon, -91.1% (active).

On to `C/C=C(/C)C(=O)O[C@@H]1CC(C)(C)CC2C34OC(=O)[C@@]21CC[C@@]3(C)[C@]1(C)CCC2C(C)(C)C(=O)CC[C@]2(C)C1C[C@@H]4Cl` (stereo partly specified), for which the growth with NCI-H23 lung is 95.4% (inactive); with NCI-H226 lung, 86.7% (inactive); with HOP-62 NSCLC, 94.5% (inactive); in the test on NCI-H460 lung it was 97.7% (inactive); in the test with HOP-92 NSCLC it was 74.7% (inactive); with NCI-H522 lung, 93% (inactive). Besides, the growth in the test on A549/ATCC NSCLC is 91% (inactive); with 786-0 renal, 90.4% (inactive); in the test with COLO 205 colon, 98.8% (inactive).

For the molecule `O=C(CC1(O)C(=O)Nc2ccc(Br)cc21)c1ccc(Cl)cc1` (stereo unspecified), the growth with NCI-H23 lung is 96.8% (inactive); in the test with NCI-H226 lung it was 80.1% (inactive); in the test with HOP-62 NSCLC, 88.7% (inactive); in the test on NCI-H460 lung, 106% (inactive); with HOP-92 NSCLC, 86.1% (inactive); with NCI-H522 lung, 81% (inactive). Further, the figures for the growth in the test on A549/ATCC NSCLC, in the test on 786-0 renal and in the test on COLO 205 colon were 90.5% (inactive), 114% (inactive) and 109% (inactive), respectively.

Consider `CCOc1ccc(N2C(N)=NC(N)=NC2(C)C)cc1`, for which the growth is 47.6% (inactive) and 83.8% (inactive) with NCI-H23 lung; 45.2% (inactive) and 99.4% (inactive) with NCI-H322M lung; 26.6% (inactive) and 84.5% (inactive) in the test on HOP-62 NSCLC; 13.7% (inactive) and 104% (inactive) in the test on NCI-H460 lung; 10.3% (inactive) and 72.5% (inactive) in the test with HOP-92 NSCLC; -7.67% (active) and 90.1% (inactive) in the test with NCI-H522 lung. Besides, the growth is 19.5% (inactive) and 44.8% (inactive) with A549/ATCC NSCLC; 56.5% (inactive) and 84.2% (inactive) in the test with 786-0 renal; -32.6% (active) and 83% (inactive) with COLO 205 colon.

In the case of `Cc1ccc(C(=O)c2ccc(CC(=O)N=Nc3c(O)[nH]c4ccc(OC(F)(F)F)cc34)n2C)cc1`, the growth is 90% (inactive) in the test on NCI-H23 lung; 91% (inactive) in the test on NCI-H226 lung; 93.3% (inactive) in the test on HOP-62 NSCLC; 103% (inactive) with NCI-H460 lung; 116% (inactive) in the test with HOP-92 NSCLC; 85.6% (inactive) in the test on NCI-H522 lung. In addition, the growth in the test on A549/ATCC NSCLC is 86% (inactive); in the test on 786-0 renal, 101% (inactive); in the test with COLO 205 colon, 110% (inactive).
